# In PMC7862700, “An all-to-all approach to the identification of sequence-specific readers for epigenetic DNA modifications on cytosine”:
# Key:
# Assay in all cases: DAPPL (digital affinity profiling via proximity ligation, sequencing); 10 mM Tris-HCl pH 7.5, 50 mM NaCl, 1 mM DTT, 4% glycerol, room temperature, 30 min; GST-TFs on glutathione beads, 16-mer random dsDNA library, 0.1% formaldehyde crosslink after washing; high values mean tight binding
# Settings in all cases: protein: recombinant; tags: N-terminal GST; dsDNA, one strand shown
# FLI1 = biological target: T1, FLI1 (Homo sapiens, UniProt Q01543 1-452)
# T1 sequence: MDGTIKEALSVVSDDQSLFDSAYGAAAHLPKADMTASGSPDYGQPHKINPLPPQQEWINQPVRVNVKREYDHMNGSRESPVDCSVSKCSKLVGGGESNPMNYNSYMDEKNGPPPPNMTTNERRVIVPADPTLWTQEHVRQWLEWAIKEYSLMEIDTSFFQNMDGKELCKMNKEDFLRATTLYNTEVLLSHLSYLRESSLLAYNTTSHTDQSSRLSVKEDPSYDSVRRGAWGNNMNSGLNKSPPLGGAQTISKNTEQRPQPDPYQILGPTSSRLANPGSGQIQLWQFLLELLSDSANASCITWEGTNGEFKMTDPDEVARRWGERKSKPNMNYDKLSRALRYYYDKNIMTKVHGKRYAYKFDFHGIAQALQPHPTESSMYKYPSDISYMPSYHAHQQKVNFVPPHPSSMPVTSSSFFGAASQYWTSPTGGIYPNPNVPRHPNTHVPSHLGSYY
# Summary of the method: (§1)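 After expression in yeast as GST fusions, human transcription factors were bound to glutathione beads, DNA-barcoded and mixed with a tag-only sample. The pools were incubated with 200 nmole of a 16-mer random double-stranded DNA library in Tris/NaCl/DTT/glycerol buffer (30 min, room temperature), washed and crosslinked with 0.1% formaldehyde. Proximity ligation with BsaI/T4 ligase ran for 1 h at 37 °C, before PCR amplification and sequencing on an Illumina NextSeq500. Binding signal is a hexamer's read frequency for a factor divided by its frequency for the tag-only sample.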
# ELK1 = biological target: T2, ELK1 (Homo sapiens, UniProt P19419 1-428)
# T2 sequence: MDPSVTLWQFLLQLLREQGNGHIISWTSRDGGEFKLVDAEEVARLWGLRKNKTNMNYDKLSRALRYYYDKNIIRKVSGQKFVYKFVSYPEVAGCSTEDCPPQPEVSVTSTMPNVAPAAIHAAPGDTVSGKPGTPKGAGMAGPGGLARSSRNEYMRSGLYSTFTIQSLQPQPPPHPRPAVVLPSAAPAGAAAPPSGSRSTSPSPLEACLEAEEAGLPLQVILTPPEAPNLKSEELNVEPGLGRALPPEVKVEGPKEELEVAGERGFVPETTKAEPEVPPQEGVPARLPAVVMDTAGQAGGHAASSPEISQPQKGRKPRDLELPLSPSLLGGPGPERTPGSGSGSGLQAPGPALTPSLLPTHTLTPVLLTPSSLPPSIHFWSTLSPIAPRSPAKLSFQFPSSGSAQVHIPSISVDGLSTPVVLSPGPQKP
# Summary of the method: as §1
# GABPA = biological target: T3, GABPA (Homo sapiens, UniProt Q06546 1-454)
# T3 sequence: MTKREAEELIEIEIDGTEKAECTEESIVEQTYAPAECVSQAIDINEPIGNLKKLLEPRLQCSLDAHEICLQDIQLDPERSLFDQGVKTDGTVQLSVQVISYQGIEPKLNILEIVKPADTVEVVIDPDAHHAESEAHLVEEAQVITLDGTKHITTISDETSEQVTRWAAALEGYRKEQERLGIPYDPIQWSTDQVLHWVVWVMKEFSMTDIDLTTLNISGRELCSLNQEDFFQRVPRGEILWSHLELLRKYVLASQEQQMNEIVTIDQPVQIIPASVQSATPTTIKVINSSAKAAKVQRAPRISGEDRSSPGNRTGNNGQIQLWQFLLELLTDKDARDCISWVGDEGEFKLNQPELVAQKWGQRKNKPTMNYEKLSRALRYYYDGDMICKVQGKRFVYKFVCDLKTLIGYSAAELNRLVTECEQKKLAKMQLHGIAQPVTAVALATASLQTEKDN
# Summary of the method: as §1
# ERG = biological target: T4, ERG (Homo sapiens, UniProt P11308 1-479)
# T4 sequence: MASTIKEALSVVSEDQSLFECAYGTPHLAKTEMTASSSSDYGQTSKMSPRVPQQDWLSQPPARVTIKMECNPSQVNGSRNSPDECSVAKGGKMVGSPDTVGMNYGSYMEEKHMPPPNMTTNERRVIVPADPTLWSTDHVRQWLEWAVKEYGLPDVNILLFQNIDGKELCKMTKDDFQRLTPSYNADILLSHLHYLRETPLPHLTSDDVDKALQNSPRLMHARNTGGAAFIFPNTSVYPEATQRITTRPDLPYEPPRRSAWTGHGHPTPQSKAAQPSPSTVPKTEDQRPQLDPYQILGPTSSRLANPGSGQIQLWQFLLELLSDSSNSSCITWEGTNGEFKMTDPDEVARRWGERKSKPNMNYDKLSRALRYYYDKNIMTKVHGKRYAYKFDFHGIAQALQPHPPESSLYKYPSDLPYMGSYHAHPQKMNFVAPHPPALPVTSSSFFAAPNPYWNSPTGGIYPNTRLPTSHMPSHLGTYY
# Summary of the method: as §1
# ELF1 = ELF1 (Homo sapiens, UniProt P32519 1-619)
# Sequence of ELF1 (P32519 whole entry): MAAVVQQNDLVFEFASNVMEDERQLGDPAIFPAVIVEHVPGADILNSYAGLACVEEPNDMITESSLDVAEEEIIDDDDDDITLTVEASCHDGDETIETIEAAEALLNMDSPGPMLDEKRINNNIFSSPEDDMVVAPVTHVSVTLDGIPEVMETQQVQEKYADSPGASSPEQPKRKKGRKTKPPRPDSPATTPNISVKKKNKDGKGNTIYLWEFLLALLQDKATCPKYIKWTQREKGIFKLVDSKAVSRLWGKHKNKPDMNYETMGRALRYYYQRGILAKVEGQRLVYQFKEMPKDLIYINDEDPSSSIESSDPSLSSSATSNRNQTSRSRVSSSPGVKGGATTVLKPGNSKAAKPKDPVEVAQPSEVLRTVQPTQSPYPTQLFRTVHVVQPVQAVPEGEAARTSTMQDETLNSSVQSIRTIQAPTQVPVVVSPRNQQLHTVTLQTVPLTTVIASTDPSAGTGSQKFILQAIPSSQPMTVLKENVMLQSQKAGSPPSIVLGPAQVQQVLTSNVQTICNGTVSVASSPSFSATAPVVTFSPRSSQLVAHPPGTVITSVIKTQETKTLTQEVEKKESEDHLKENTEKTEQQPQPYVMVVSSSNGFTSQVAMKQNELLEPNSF
# Summary of the method: as §1
# EHF = biological target: T5, EHF (Homo sapiens, UniProt Q9NZC4 1-300)
# T5 sequence: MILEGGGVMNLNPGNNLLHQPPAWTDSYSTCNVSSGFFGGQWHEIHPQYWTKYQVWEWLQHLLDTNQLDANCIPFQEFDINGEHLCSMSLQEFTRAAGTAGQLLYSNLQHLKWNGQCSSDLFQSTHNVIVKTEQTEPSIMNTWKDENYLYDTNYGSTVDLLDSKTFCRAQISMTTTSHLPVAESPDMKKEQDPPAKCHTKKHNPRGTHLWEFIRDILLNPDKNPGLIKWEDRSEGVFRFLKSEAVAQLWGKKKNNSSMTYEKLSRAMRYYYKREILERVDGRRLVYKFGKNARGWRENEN
# Summary of the method: as §1
# SPI1 = SPI1 (Homo sapiens, UniProt P17947 1-270)
# Summary of the method: as §1
# SPIB = SPIB (Homo sapiens, UniProt Q01892 1-262)
# Sequence of SPIB (Q01892 whole entry): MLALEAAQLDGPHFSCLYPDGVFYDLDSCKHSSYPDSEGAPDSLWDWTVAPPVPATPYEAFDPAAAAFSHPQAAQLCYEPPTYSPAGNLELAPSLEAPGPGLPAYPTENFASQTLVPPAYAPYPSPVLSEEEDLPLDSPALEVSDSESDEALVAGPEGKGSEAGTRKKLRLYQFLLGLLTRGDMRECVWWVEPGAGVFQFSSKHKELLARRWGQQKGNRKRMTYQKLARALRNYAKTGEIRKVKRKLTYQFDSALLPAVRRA
# Summary of the method: as §1
# ELK3 = biological target: T6, ELK3 (Homo sapiens, UniProt P41970 1-407)
# T6 sequence: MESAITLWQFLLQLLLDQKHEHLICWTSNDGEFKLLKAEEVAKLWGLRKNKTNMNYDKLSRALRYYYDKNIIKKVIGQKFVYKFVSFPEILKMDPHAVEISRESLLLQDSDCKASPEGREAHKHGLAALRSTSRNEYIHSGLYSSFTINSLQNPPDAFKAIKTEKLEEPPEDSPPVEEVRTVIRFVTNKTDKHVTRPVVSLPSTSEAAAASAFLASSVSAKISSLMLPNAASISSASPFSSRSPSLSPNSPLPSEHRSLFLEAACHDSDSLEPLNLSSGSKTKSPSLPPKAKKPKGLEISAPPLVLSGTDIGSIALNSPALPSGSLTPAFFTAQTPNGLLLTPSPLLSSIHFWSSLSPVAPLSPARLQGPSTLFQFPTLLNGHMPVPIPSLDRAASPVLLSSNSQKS
# Summary of the method: as §1
# FEV = biological target: T7, FEV (Homo sapiens, UniProt Q99581 1-238)
# T7 sequence: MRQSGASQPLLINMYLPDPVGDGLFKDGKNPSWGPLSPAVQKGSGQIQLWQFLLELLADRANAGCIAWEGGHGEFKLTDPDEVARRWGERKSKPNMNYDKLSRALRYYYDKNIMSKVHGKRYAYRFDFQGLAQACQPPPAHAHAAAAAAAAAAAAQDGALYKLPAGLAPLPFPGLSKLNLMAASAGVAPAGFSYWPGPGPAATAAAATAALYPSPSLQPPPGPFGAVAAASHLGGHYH
# Summary of the method: as §1
# ETV5 = ETV5 (Homo sapiens, UniProt P41161 1-510)
# Sequence of ETV5 (P41161 whole entry): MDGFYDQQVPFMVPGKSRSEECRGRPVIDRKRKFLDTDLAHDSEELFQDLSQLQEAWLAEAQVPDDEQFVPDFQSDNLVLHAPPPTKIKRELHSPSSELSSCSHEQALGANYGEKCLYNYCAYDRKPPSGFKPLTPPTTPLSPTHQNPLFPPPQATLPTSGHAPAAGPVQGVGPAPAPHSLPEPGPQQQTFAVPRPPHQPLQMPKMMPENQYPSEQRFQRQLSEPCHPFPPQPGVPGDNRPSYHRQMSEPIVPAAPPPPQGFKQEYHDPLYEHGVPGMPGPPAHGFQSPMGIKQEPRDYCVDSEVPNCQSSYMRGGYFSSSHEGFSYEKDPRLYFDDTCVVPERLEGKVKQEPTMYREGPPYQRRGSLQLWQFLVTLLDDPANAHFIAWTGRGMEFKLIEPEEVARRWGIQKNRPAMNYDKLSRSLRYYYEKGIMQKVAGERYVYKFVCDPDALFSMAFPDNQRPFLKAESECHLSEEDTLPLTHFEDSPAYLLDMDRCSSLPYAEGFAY
# Summary of the method: as §1
# SPIC = biological target: T8, SPIC (Homo sapiens, UniProt Q8N5J4 1-248)
# T8 sequence: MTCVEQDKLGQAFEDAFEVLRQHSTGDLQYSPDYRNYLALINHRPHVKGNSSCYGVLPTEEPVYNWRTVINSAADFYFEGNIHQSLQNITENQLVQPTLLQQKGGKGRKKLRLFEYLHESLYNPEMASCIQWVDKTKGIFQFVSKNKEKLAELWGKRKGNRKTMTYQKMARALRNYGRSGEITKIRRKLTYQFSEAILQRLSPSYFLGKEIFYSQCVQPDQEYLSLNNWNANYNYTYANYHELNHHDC
# Summary of the method: as §1
# ELF4 = ELF4 (Homo sapiens, UniProt Q99607 1-663)
# Sequence of ELF4 (Q99607 whole entry): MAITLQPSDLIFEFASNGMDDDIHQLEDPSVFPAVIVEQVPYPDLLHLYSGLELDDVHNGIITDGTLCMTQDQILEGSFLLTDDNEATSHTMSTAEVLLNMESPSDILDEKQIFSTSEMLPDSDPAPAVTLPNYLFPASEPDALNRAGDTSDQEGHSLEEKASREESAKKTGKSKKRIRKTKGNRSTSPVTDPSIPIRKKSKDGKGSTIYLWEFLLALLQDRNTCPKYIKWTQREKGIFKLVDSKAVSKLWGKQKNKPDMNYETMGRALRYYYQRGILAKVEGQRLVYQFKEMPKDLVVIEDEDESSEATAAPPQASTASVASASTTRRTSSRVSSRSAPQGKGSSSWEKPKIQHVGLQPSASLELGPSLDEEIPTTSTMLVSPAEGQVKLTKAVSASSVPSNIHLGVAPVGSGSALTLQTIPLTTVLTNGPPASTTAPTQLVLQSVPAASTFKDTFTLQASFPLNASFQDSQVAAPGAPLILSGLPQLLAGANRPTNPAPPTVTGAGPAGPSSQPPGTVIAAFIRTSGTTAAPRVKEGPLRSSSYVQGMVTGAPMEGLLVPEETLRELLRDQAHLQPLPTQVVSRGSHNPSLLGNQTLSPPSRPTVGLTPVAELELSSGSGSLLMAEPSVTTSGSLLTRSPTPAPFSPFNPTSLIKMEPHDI
# Summary of the method: as §1
# ELK4 = biological target: T9, ELK4 (Homo sapiens, UniProt P28324-2 1-405)
# T9 sequence: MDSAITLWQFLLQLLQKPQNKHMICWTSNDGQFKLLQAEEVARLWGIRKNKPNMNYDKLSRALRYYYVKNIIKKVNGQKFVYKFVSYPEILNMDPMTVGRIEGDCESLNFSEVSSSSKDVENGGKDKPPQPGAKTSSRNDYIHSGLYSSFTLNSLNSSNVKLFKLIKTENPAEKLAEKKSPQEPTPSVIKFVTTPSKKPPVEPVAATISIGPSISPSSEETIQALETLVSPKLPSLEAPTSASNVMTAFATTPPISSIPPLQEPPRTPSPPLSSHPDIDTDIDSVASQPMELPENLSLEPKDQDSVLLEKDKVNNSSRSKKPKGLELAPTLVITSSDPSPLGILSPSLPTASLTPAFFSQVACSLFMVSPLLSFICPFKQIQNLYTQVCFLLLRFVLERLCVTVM
# Summary of the method: as §1
# ETV2 = biological target: T10, ETV2 (Homo sapiens, UniProt O00321 1-342)
# T10 sequence: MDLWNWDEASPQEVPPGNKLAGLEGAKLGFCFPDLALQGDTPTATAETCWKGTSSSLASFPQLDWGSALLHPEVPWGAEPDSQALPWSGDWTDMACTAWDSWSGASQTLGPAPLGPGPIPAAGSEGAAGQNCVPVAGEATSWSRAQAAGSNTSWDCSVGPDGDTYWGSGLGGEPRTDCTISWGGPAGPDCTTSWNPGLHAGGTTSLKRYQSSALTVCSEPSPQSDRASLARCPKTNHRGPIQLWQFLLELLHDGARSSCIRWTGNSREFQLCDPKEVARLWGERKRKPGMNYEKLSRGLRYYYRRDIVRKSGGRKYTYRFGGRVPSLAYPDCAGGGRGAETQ
# Summary of the method: as §1
# ELF3 = biological target: T11, ELF3 (Homo sapiens, UniProt P78545 1-371)
# T11 sequence: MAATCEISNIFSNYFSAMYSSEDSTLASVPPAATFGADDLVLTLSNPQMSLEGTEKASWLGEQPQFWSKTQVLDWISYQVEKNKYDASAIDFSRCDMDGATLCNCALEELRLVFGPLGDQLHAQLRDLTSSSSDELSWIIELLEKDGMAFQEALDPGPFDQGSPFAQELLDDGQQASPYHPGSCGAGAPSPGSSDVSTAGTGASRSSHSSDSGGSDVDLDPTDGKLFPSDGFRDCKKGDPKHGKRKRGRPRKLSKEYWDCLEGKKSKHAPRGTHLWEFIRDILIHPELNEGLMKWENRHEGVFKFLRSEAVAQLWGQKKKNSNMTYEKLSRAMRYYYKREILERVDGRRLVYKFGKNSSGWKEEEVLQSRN
# Summary of the method: as §1
# CRX = CRX (Homo sapiens, UniProt O43186 1-299)
# Sequence of CRX (O43186 whole entry): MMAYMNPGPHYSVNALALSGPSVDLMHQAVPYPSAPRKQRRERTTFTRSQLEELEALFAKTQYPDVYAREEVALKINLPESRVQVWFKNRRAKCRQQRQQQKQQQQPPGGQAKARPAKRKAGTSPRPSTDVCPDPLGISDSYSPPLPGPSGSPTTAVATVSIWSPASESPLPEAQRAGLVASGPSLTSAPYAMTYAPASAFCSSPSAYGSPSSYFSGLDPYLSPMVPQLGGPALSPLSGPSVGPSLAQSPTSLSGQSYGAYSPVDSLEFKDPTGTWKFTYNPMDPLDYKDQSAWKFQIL
# Summary of the method: as §1
# ETV1 = ETV1 (Homo sapiens, UniProt P50549 1-477)
# Sequence of ETV1 (P50549 whole entry): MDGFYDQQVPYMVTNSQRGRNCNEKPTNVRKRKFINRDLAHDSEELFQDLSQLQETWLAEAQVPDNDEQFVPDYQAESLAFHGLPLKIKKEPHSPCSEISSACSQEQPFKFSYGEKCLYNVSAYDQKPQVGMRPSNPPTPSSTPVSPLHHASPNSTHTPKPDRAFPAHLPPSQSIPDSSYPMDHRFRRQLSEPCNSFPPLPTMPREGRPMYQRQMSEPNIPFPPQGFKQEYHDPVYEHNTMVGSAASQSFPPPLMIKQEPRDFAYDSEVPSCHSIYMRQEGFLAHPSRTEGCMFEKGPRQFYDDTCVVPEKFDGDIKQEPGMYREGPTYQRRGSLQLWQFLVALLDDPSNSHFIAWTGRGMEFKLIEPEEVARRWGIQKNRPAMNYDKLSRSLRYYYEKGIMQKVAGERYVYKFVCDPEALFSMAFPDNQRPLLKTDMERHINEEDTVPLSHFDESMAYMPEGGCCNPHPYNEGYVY
# Summary of the method: as §1
Sequence,binding signal (FLI1),binding signal (ELK1),binding signal (GABPA),binding signal (ERG),binding signal (ELF1),binding signal (EHF),binding signal (SPI1),binding signal (SPIB),binding signal (ELK3),binding signal (FEV),binding signal (ETV5),binding signal (SPIC),binding signal (ELF4),binding signal (ELK4),binding signal (ETV2),binding signal (ELF3),binding signal (CRX),binding signal (ETV1)
ATACGT,"1.12 fold enrichment (6-mer frequency, TF over GST control)","1.14 fold enrichment (6-mer frequency, TF over GST control)","1.11 fold enrichment (6-mer frequency, TF over GST control)","1.09 fold enrichment (6-mer frequency, TF over GST control)","1.11 fold enrichment (6-mer frequency, TF over GST control)","1.24 fold enrichment (6-mer frequency, TF over GST control)","1.06 fold enrichment (6-mer frequency, TF over GST control)","1.13 fold enrichment (6-mer frequency, TF over GST control)","1.12 fold enrichment (6-mer frequency, TF over GST control)","1.11 fold enrichment (6-mer frequency, TF over GST control)","1.13 fold enrichment (6-mer frequency, TF over GST control)","1.09 fold enrichment (6-mer frequency, TF over GST control)","1.08 fold enrichment (6-mer frequency, TF over GST control)","1.15 fold enrichment (6-mer frequency, TF over GST control)","1.04 fold enrichment (6-mer frequency, TF over GST control)","1.1 fold enrichment (6-mer frequency, TF over GST control)","1.01 fold enrichment (6-mer frequency, TF over GST control)","1.13 fold enrichment (6-mer frequency, TF over GST control)"
CGTTAT,"1.14 fold enrichment (6-mer frequency, TF over GST control)","1.11 fold enrichment (6-mer frequency, TF over GST control)","1.11 fold enrichment (6-mer frequency, TF over GST control)","1.1 fold enrichment (6-mer frequency, TF over GST control)","1.17 fold enrichment (6-mer frequency, TF over GST control)","1.07 fold enrichment (6-mer frequency, TF over GST control)","1.11 fold enrichment (6-mer frequency, TF over GST control)","1.16 fold enrichment (6-mer frequency, TF over GST control)","1.26 fold enrichment (6-mer frequency, TF over GST control)","1.03 fold enrichment (6-mer frequency, TF over GST control)","1.15 fold enrichment (6-mer frequency, TF over GST control)","1.23 fold enrichment (6-mer frequency, TF over GST control)","1.16 fold enrichment (6-mer frequency, TF over GST control)","1.15 fold enrichment (6-mer frequency, TF over GST control)","1.21 fold enrichment (6-mer frequency, TF over GST control)","1.04 fold enrichment (6-mer frequency, TF over GST control)","1.05 fold enrichment (6-mer frequency, TF over GST control)",–
